Screening results (PubChem BioAssay)
AF4-AF9 inh – MLL-AF4/AF9 protein interaction inhibition; P42568; AlphaScreen, biotin-AF4 peptide binding to FLAG-AF9; inhibition, % at 10 µM; 0.47% of 350,000 active; AID 651704;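 active means every replicate reaching a set inhibition limit, whatever the replicate mean, cut at about 25% in these data; inconclusive means mean inhibition reaches that limit but some replicates miss it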
DENV2 CPE rescue – inhibitors of DENV2 cytopathic effect | DENV2-infected cells, cytopathic effect rescue, plate reader | CPE inhibition, % at 9.99 µM | 1.7% of 350,000 active; in the data active means CPE inhibition above about 20%, passing the limit was not always enough; inconclusive means no clear call, values can overlap the other calls; tested in BHK-21 cells
RAD52 anneal inh – RAD52 (human) annealing inhibition | recombinant RAD52 DNA annealing, FRET fluorescence | inhibition, % at 18.7 µM | 0.46% of 360,000 active;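 active means every replicate showing at least 50% inhibition; inconclusive means mean inhibition at least 50% but not in every replicate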
FGF22 binding – shifts melting point of recombinant human FGF22 | 1.5% of 340,000 active | recombinant FGF22 thermal shift, SYPRO orange fluorescence; percent of sucrose octasulfate shift, DMSO zero | AID 651658 | activity (Tm shift, normalised), % at 9.99 µM;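 active means mean Tm shift, scaled 0 neutral to 100 positive control, at about 1.3% or above, every replicate too, limit read from the data; inconclusive means no clear call, values can overlap the other calls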
ERAP1 inh – inhibitors of human ERAP1 aminopeptidase; Q9NZ08; recombinant ERAP1, Leu-AMC fluorescence, 60 min; AID 652197; 0.15% of 340,000 active; inhibition, % at 10.7 µM;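 active means mean replicate inhibition of at least 30%, or all replicates individually reaching that 30% level; inactive means mean below 30% and not every replicate reaching it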
Target sequence (Q9NZ08 whole entry, looked up): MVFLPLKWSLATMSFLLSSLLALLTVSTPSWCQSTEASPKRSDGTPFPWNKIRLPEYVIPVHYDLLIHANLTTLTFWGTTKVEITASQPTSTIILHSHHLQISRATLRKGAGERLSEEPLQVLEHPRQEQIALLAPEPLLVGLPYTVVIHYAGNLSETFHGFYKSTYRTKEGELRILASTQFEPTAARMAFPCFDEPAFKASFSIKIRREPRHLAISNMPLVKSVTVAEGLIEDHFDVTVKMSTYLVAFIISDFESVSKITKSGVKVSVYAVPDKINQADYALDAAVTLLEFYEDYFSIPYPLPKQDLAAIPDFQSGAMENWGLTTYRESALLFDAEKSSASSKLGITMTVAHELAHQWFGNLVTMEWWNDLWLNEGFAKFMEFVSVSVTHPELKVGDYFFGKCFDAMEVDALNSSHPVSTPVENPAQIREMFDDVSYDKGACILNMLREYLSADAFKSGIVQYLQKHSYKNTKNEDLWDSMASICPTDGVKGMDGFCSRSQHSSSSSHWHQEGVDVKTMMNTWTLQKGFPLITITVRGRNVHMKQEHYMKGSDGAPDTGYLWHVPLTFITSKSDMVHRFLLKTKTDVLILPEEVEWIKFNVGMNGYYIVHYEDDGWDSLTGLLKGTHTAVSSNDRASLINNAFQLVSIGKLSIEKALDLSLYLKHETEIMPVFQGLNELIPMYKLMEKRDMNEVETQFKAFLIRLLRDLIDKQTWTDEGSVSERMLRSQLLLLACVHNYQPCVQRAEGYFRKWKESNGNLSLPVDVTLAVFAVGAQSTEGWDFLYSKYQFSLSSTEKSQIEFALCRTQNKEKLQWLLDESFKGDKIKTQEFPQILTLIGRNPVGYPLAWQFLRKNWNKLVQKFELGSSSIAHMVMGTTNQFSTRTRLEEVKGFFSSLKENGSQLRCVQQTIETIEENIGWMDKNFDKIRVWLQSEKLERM
A number is an active result; . = inactive; ? = inconclusive; / = no result shown. Rows were chosen to be rich in hits. Some 4% of all compounds tested hit in one or more screens of this group.

SMILES	AF4-AF9 inh	DENV2 CPE rescue	RAD52 anneal inh	FGF22 binding	ERAP1 inh
CC1(C(=O)NCc2ccco2)Cc2c(-c3ccc(C(N)=O)cc3)ccnc2O1 (stereo not given)	.	39.9	.	.	.
COc1ccccc1C#Cc1ccc([C@@H]2[C@@H](C#N)N(C(=O)C3CCC3)[C@H]2CO)cc1	.	21.5	.	.	.
C[C@H](O)C#Cc1ccc2c(c1)O[C@@H](CN(C)C(=O)C1CCCCC1)[C@H](C)CN([C@H](C)CO)S2(=O)=O	.	.	.	.	.
C=CC[C@H](CC(=O)NCCO)C(=O)N[C@@H](C)COC(=O)[C@H](CC=C)CC(=O)OC(C)(C)C	.	.	.	.	/
OC(CSc1nc(-c2ccccc2)c(-c2ccccc2)o1)CC(O)c1ccccc1 (stereo not given)	.	30.1	.	.	.
CCCNC(=O)Nc1ccc2c(c1)C(=O)N(C)C[C@H](OC)[C@H](C)CN(C)[C@@H](C)CO2	.	101.4	.	.	.
COc1cccc(S(=O)(=O)N[C@@H]2C=C[C@H](CC(=O)NCc3ccncc3)O[C@H]2CO)c1	.	.	.	.	.
CCC(=O)N1CCC2(CC1)CN(CC1CCCCC1)[C@@H](CO)c1c2c2ccc(OC)cc2n1C	.	.	/	/	/
CN(C)CCCn1cnc2c(c1=N)C(c1ccccc1)c1ccc3ccccc3c1O2 (stereo not given)	.	.	76	.	.
COc1ccc(S(=O)(=O)N2CCC3(CC2)CN(Cc2ccncc2)[C@H](CO)c2[nH]c4cc(OC)ccc4c23)cc1	.	.	.	.	.
COc1ccc(CCNC(=O)CN(c2cccc([N+](=O)[O-])c2)S(C)(=O)=O)cc1	.	.	.	.	.
O=C(C(=O)N1CCCC1)c1c[nH]c2ccccc12	.	.	.	.	.
CC(CN1CCN(CCOCCO)CC1)CN1c2ccccc2Sc2ccc(Cl)cc21 (stereo not given)	.	.	.	.	.
CN(Cc1ccc(Cl)c(Cl)c1)C(=O)C1CC(=O)N(c2ccc3c(c2)OCCO3)C1 (stereo not given)	.	29.7	.	.	.
CCOCCCNS(=O)(=O)c1ccc(NC(=O)Cc2c(F)cccc2Cl)cc1	.	.	.	.	.
CCCn1c(=O)c2ccccc2n2c(SCCNCCO)nnc12	27	.	.	.	.
C[C@@H]1CCCCO[C@H](CN(C)Cc2ccc(C(F)(F)F)cc2)[C@@H](C)CN([C@@H](C)CO)C(=O)c2cc(NC(=O)c3ccccc3)ccc2O1	.	.	.	.	.
CCN(C(=O)CN1C(=O)NC(c2ccccc2)(c2ccccc2)C1=O)c1ccccc1	38	.	.	.	.
O=C(c1cc(-c2cccc(O)c2)on1)N1CCN(C(c2ccccc2)c2ccccc2)CC1	.	.	.	.	.
COc1ccc(NC(=O)Nc2ccc3c(c2)C(=O)N([C@@H](C)CO)C[C@H](C)[C@H](CN(C)C(=O)Cc2ccccc2)OCCCC[C@H](C)O3)cc1	.	21.2	.	.	.
Cc1cc(C)nc(/N=C(\N)Nc2ccc(S(=O)(=O)Nc3nccc(C)n3)cc2)n1	.	.	.	43	.
C[N+]1(C2CCC3CCCC2C3O)CCCCC1 (stereo not given)	.	/	.	.	46.1
O=C(O)c1cccc(N2C(=O)c3cc4cccc(Br)c4cc3C2=O)c1	.	.	.	.	.
COc1cc(NC(=O)N2CCc3nc(Nc4cc(Cl)cc(Cl)c4)ncc3C2)cc(OC)c1OC	.	47	.	.	.
CN(CC(=O)NCCc1ccc(S(N)(=O)=O)cc1)c1ccccc1	.	.	.	43.1	.
SMILES	AF4-AF9 inh	DENV2 CPE rescue	RAD52 anneal inh	FGF22 binding	ERAP1 inh
CCOC(=O)Cn1c2[n+](c3ccccc31)CC(O)CS2 (stereo not given)	.	.	.	.	78
C[C@@H]1CN([C@H](C)CO)C(=O)c2cccc(NC(=O)C3CCCCC3)c2O[C@@H]1CN(C)CC1CC1	.	.	.	.	.
C[C@@H]1CCCCO[C@H](CN(C)Cc2ccc3c(c2)OCO3)[C@H](C)CN([C@@H](C)CO)C(=O)c2cc(NC(=O)Nc3ccc4c(c3)OCO4)ccc2O1	27	.	.	.	.
CC(C)[C@@H]1COCc2cn(nn2)CC[C@@H](Cc2ccccc2)C(=O)N1	.	.	.	.	.
Cc1noc(C)c1NC(=O)Nc1ccc2c(c1)C(=O)N([C@@H](C)CO)C[C@@H](C)[C@H](CN(C)C(=O)Nc1ccc(C(F)(F)F)cc1)O2	.	.	.	.	.
CCC(=O)Nc1ccc2c(c1)C(=O)N(C)[C@@H]1CC[C@H](CC(=O)O)O[C@H]1CO2	.	24	.	.	.
Cc1cc(N2CCOCC2)nc(C(C)C)n1	.	.	.	.	.
O=C(C[C@H]1CC[C@@H]2[C@H](COC[C@H](O)CN2Cc2cccc(Cl)c2)O1)N1CCOCC1	.	.	.	.	.
O=C(O)CCCNc1n[nH]c(=O)[nH]c1=O	.	.	.	42.9	.
COc1cc(C(=O)Nc2nc3ccccc3[nH]2)ccc1OC(F)F	.	.	.	.	/
CC(=O)N1[C@H](CNC(=O)C2CC2)[C@H](c2ccc(-c3cccc(F)c3)cc2)[C@@H]1CO	.	28	.	.	.
COc1ccc(NC(=O)[C@H](C)NS(=O)(=O)c2ccc(NC(C)=O)cc2)cc1Cl	.	.	.	.	.
Fc1ccccc1COc1ccc2ccccc2c1CNc1nn[nH]n1	.	.	.	43	.
O=C(NCC[C@H]1CC[C@@H](NC(=O)Nc2cc(F)ccc2F)[C@@H](CO)O1)Nc1ccc(F)cc1	.	.	.	.	.
O=C(Nc1ccccc1)N1CCCCN2[C@H](C1)[C@@H](c1ccc(-c3ccccc3F)cc1)[C@@H]2CO	.	33	.	.	.
CC(=O)N(C1=C(Cl)C(=O)c2ccccc2C1=O)C1CCCCC1	.	.	.	.	68
Cc1ccc(S(=O)(=O)N(C)C[C@H]2Oc3ncc(Br)cc3C(=O)N([C@@H](C)CO)C[C@@H]2C)cc1	.	.	.	.	.
CN1c2ccc(-c3ccccc3)cc2[C@H]2[C@H](CCN2C(=O)c2ccccc2)[C@@H]1CO	.	?	.	.	.
COCCNC(=O)C[C@H]1C=C[C@H](NS(=O)(=O)c2ccc(C)cc2)[C@@H](CO)O1	.	/	.	.	.
C[C@@H]1CN([C@H](C)CO)C(=O)c2cccc(NC(=O)c3ccc(-c4nccs4)cc3)c2O[C@@H]1CN(C)CC1CC1	.	.	.	.	.
